# Measurements taken from the supplement of paper PMC6555819.
# Tested on: PPARg:RXRa 270nM:90nM, anti-RXR (NR concentration 270 nM, RXRa partner concentration 90 nM)
# Test: PBM binding z-score (relative to random genomic background probes); higher = stronger binding; sequences stand for … in GC…GCGATTGACAGCGTAGAATGAAGG
# Procedure, shortened: (§1)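 Antibodies against each partner of ligand-free nuclear receptor dimers (one per run) detected binding on custom Agilent 4×180K protein-binding microarrays after 1 h incubation. The double-stranded probes had 34-nt variable regions carrying direct-repeat seeds, single-nucleotide variants, half-site ablations and random human genomic background sequences. Binding z-scores, from regression-normalized fluorescence, use the random background probes as reference.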
row,Sequence,PBM binding z-score
1,CCGAGTAGGTTACGAGGGGGCATTCAATGCGAAT,3.7
2,CCGAGTAGGTTACGAGGGGGCATTTAGTGCGAAT,3.44
3,TCGAGTAGGTTACGGGGGGATTCAGGGATGAAGA,4.06
4,CTGAGTAGGTTACGAGGGGGCATTCAGTGCGAAT,4.41
5,CTATGTAGGTTAAGGGGGTCATACAGTTTGAAAG,8.13
6,CTATGTAGGTTAAGGGGGTCTTTCAGTTTGAAAG,7.16
7,CCGAGTAGGTTACGAGGGGGCAATCAGTGCGAAT,3.24
8,CCGAGTAGGTTACCAGGGGGCATTCAGTGCGAAT,3.31
9,TCGAGTCGGTTACGGGGGCATTCAGGGATGAAGA,2.62
10,TCGAGTAGGTTACGGGGACATTCAGGGATGAAGA,3.06
11,CTATGTAGGTTAAGGGGGTCATTCCGTTTGAAAG,7.77
12,CTATGTAGGTTGAGGGGGTCATTCAGTTTGAAAG,5.93
13,CCGAGTGGGTTACGAGGGGGCATTCAGTGCGAAT,2.54
14,CCGAGTAGGTTATGAGGGGGCATTCAGTGCGAAT,3.12
15,CCGAGTAGGTAACGAGGGGGCATTCAGTGCGAAT,2.41
16,CCGGGTAGGTTACGAGGGGGCATTCAGTGCGAAT,2.96
17,CCGAGTAGCTTACGAGGGGGCATTCAGTGCGAAT,0.5
18,CTATGAAGGTTAAGGGGGTCATTCAGTTTGAAAG,6.01
19,CCGAGTAGGTTACGAGGAGGCATTCAGTGCGAAT,1.25
20,CTCTGTAGGTTAAGGGGGTCATTCAGTTTGAAAG,6.91

row,Sequence,PBM binding z-score
1,CTATGGAGGTTAAGGGGGTCATTCAGTTTGAAAG,6.6
2,TCGAGTAGGTTACGGGGGCATTCACGGATGAAGA,6.16
3,CTATGTAGGTTAAGGGGGTCATTCAGTTTGAAAG,7.99
4,CCGAGTAGGTTACGAGGGGGCCTTCAGTGCGAAT,2.53
5,CCGAGTAGGTTACGAGGGGGCATTCACTGCGAAT,3.18
6,CCGAGTAGGTTACGAGGGGGCATTCATTGCGAAT,3.26
7,CTATATAGGTTAAGGGGGTCATTCAGTTTGAAAG,8.04
8,CAGAGTAGGTTACGAGGGGGCATTCAGTGCGAAT,4.37
9,CTATGTAGGTTAAGGGGTTCATTCAGTTTGAAAG,6.53
10,CCGAGTAGGTTACGAGGCGGCATTCAGTGCGAAT,1.28
11,CTAAGTAGGTTAAGGGGGTCATTCAGTTTGAAAG,7.83
12,TCGAGTAGGCTACGGGGGCATTCAGGGATGAAGA,2.51
13,CCATGTAGGTTAAGGGGGTCATTCAGTTTGAAAG,7.13
14,CTATGTAGGTTAAGGGTGTCATTCAGTTTGAAAG,7.44
15,CTATGTAGGCTAAGGGGGTCATTCAGTTTGAAAG,6.41
16,CCGAGTAGGTTACGAGGGGGCTTTCAGTGCGAAT,2.7
17,CTATGTAGGTTAAGGGGGTCATTCGGTTTGAAAG,7.83
18,CTATGTTGGTTAAGGGGGTCATTCAGTTTGAAAG,5.2
19,CCGAGTAGGTTACGAGGGGGCATCCAGTGCGAAT,3.34

# Tested on: PPARg:RXRa 30nM:10nM, anti-RXR (NR concentration 30 nM, RXRa partner concentration 10 nM)
# Test: as above
# Procedure, shortened: as §1
row,Sequence,PBM binding z-score
1,CCGAGTAGGTTACGAGGGGGCATTCAATGCGAAT,1.21
2,CCGAGTAGGTTACGAGGGGGCATTTAGTGCGAAT,1.22
3,TCGAGTAGGTTACGGGGGGATTCAGGGATGAAGA,3.29
4,CTGAGTAGGTTACGAGGGGGCATTCAGTGCGAAT,1.42
5,CTATGTAGGTTAAGGGGGTCATACAGTTTGAAAG,6.16
6,CTATGTAGGTTAAGGGGGTCTTTCAGTTTGAAAG,4.5
7,CCGAGTAGGTTACGAGGGGGCAATCAGTGCGAAT,0.613
8,CCGAGTAGGTTACCAGGGGGCATTCAGTGCGAAT,0.696
9,TCGAGTCGGTTACGGGGGCATTCAGGGATGAAGA,1.58
10,TCGAGTAGGTTACGGGGACATTCAGGGATGAAGA,1.81
11,CTATGTAGGTTAAGGGGGTCATTCCGTTTGAAAG,5.98
12,CTATGTAGGTTGAGGGGGTCATTCAGTTTGAAAG,2.9
13,CCGAGTGGGTTACGAGGGGGCATTCAGTGCGAAT,0.567
14,CCGAGTAGGTTATGAGGGGGCATTCAGTGCGAAT,1.53
15,CCGAGTAGGTAACGAGGGGGCATTCAGTGCGAAT,0.082
16,CCGGGTAGGTTACGAGGGGGCATTCAGTGCGAAT,1.05
17,CCGAGTAGCTTACGAGGGGGCATTCAGTGCGAAT,-0.877
18,CTATGAAGGTTAAGGGGGTCATTCAGTTTGAAAG,3.46
19,CCGAGTAGGTTACGAGGAGGCATTCAGTGCGAAT,-0.283
20,CTCTGTAGGTTAAGGGGGTCATTCAGTTTGAAAG,4.4

row,Sequence,PBM binding z-score
1,CTATGGAGGTTAAGGGGGTCATTCAGTTTGAAAG,3.97
2,TCGAGTAGGTTACGGGGGCATTCACGGATGAAGA,3.37
3,CTATGTAGGTTAAGGGGGTCATTCAGTTTGAAAG,6.08
4,CCGAGTAGGTTACGAGGGGGCCTTCAGTGCGAAT,0.553
5,CCGAGTAGGTTACGAGGGGGCATTCACTGCGAAT,1.02
6,CCGAGTAGGTTACGAGGGGGCATTCATTGCGAAT,1.35
7,CTATATAGGTTAAGGGGGTCATTCAGTTTGAAAG,6.09
8,CAGAGTAGGTTACGAGGGGGCATTCAGTGCGAAT,2.05
9,CTATGTAGGTTAAGGGGTTCATTCAGTTTGAAAG,4.01
10,CCGAGTAGGTTACGAGGCGGCATTCAGTGCGAAT,-0.404
11,CTAAGTAGGTTAAGGGGGTCATTCAGTTTGAAAG,6.33
12,TCGAGTAGGCTACGGGGGCATTCAGGGATGAAGA,1.38
13,CCATGTAGGTTAAGGGGGTCATTCAGTTTGAAAG,4.55
14,CTATGTAGGTTAAGGGTGTCATTCAGTTTGAAAG,6.35
15,CTATGTAGGCTAAGGGGGTCATTCAGTTTGAAAG,3.65
16,CCGAGTAGGTTACGAGGGGGCTTTCAGTGCGAAT,0.558
17,CTATGTAGGTTAAGGGGGTCATTCGGTTTGAAAG,6.21
18,CTATGTTGGTTAAGGGGGTCATTCAGTTTGAAAG,2.97
19,CCGAGTAGGTTACGAGGGGGCATCCAGTGCGAAT,0.797
